The full list was thinned out, with hits kept by preference.
Tgondii IFNg: T. gondii growth inhibition with IFN-gamma, primary screen, cell-based | activity change, negative = inhibition, % (no concentration beside the values) | Toxoplasma gondii growth in IFN-gamma-treated host cells; active compounds read low | 3.8% of 69,000 active; in the data active = activity change below about -70%, passing the limit was not always enough;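 also: host cells are HeLa cells infected with Toxoplasma gondii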
Each line names hits and unclear results; the compound was inactive in the other large screens; ! = a repeat was not active.

CC(C)Nc1ccnc(C2COCCN2C(=O)c2ccccc2)n1 (centres undefined)	none
CCCn1nnnc1SCC(=O)NCc1ccc(OC)cc1	none
CC(=O)c1[nH]c(C)c(C(=O)N2CCCC3(CNC(=O)O3)C2)c1C (centres undefined)	none
COc1ccc(/C=C/CN2CCCN(C(=O)C3CCC3)CC2)cc1	none
C[C@H](CO)N1C[C@H](C)[C@H](CN(C)Cc2ccc(Cl)c(Cl)c2)Oc2c(NS(=O)(=O)c3ccc(F)cc3)cccc2C1=O	Tgondii IFNg -85.1
COc1cccc(-n2c(=O)c(C(=O)Nc3ccc(Cl)cc3)c(O)c3cccnc32)c1	none
Cc1cccc(Nc2nc(-c3nnc(-c4ccccc4)o3)nc3ccccc23)c1	none
O=C(Nc1cccc(Cl)c1)N[C@@H]1CC[C@@H](CCn2cc(Cc3ccccc3)nn2)O[C@@H]1CO	Tgondii IFNg -74
O=C(O)c1cccnc1Nc1cccc(C(F)(F)F)c1	none
Cc1noc2ncnc(SCC(=O)c3ccc(Cl)cc3)c12	none
Fc1cccc(NC(=S)Nc2ccc3ccccc3c2)c1	Tgondii IFNg -87.7
COc1ccc(-n2cccn2)c(CN2CCOCC(CN(C)C)C2)c1 (centres undefined)	none
CS(=O)(=O)NC1CCC2(CCC(=O)N2Cc2ccncc2)CC1 (centres undefined)	none
O=C(Cc1ccc2c(c1)CCC2)NCCN1CCC(O)(c2ccc(F)cc2)CC1	Tgondii IFNg -75.8
CN(C)S(=O)(=O)c1ccc2c(c1)cc(C(=O)NCc1ccccc1)n2Cc1ccncc1	none
Fc1cnc(N2CCOC3(CCN(c4ccccn4)CC3)C2)nc1	none
Cc1ccc2c(c1)c1cccc3c1n2CCN3CCC#N	Tgondii IFNg -103
O=C(NCC(c1cccnc1)c1c[nH]c2ccccc12)Nc1ccc(F)cc1F (centres undefined)	none
COc1cccc(OC)c1-c1cc(C2CCN(CC3CCCC3)C2)ccn1 (centres undefined)	none
CN1CCN(C2=Cc3ccccc3Oc3ccc(Cl)cc32)CC1	none
C[C@@H]1CN([C@@H](C)CO)C(=O)c2cccc(NC(=O)Nc3ccc(F)cc3)c2O[C@H]1CN(C)S(=O)(=O)c1ccc(Cl)cc1	none
CSc1cccc(NC(=O)c2nc(Nc3cccc(C)c3)c3ccccc3n2)c1	Tgondii IFNg -82.2
CN(C)CC(=O)N1CCC2(CC1)COCCN(c1ncccn1)C2	none
Cc1ncc(C(=O)N2CCC(c3cc4nc(C(C)C)cc(C(F)(F)F)n4n3)CC2)c(C)n1	none
Cc1nc2ccccn2c1-c1csc(NC(=O)c2ccc(Br)cc2)n1	Tgondii IFNg -78
Oc1ccc([C@H]2Oc3cc(O)cc(O)c3C[C@H]2O)cc1	none
CN1C(=O)c2cc(NC(=O)c3ccc(C(F)(F)F)cc3)ccc2OC[C@H]2O[C@H](CC(=O)NCc3ccc4c(c3)OCO4)CC[C@@H]21	Tgondii IFNg -75
OC1CCCN(Cc2c(-c3cccnc3)[nH]c3cccnc23)C1 (centres undefined)	none
O=C(Nc1cccc(OCCN2CCOCC2)c1)c1n[nH]c2c1CCCCCC2	none
Cc1ccc(F)c(CN2C[C@@H](C(=O)NCC3CCOCC3)[C@@H]3OCC[C@H]32)c1	none
Cc1ccc(S(=O)(=O)N2C[C@@H]3OCCN(Cc4cnn(C)c4)[C@H]3C2)cc1	none
c1cnc(NC2CCN(c3ncnc4c3CCNC4)CC2)nc1	none
C=CCN(Cc1cccnc1)Cc1ccccc1C	none
CSc1ccc(C2c3[nH]c4ccccc4c3CCN2C(=O)c2ccccc2)cc1 (centres undefined)	Tgondii IFNg -87.8
COC(=O)c1c(NCCc2ccc(Cl)cc2)c2cc(F)ccc2[nH]c1=O	Tgondii IFNg -94
Cc1ccccc1-c1ncc(CN(CCN(C)C)Cc2cccs2)cn1	none
CCn1c(CNS(=O)(=O)c2ccc3c(c2)OCO3)nc2ccccc21	none
Cc1ccccc1CC(C1CCN(C(=O)c2ccc3ccccc3c2)CC1)N(C)C(=O)C1CCC1 (centres undefined)	none
COc1cccc(NC(=O)c2nc(-c3cn(Cc4ccccc4)cn3)n3ccccc23)c1	none
CCn1c2ccccc2c2cc(CNCCc3ccc(Cl)cc3Cl)ccc21	none
COc1ccc(-c2nc3c(s2)CN(C(=O)Nc2ccc(C)c(C)c2)CC3)cc1	Tgondii IFNg -94.8
O=c1[nH]c2ccccc2c(=O)n1CCCN1CCN(c2ccccc2)CC1	none
CNc1cc(C(=O)N(C)C(C)c2cc3ccccc3[nH]2)ccn1 (centres undefined)	none
CCN1C(=O)CCc2cc(NS(=O)(=O)c3cccc(Br)c3)ccc21	none
Cn1ncc2c3ccccc3n(CC(=O)NCc3ccccn3)c2c1=O	none
Fc1cc(Br)cc(F)c1NC(=S)Nc1cccc(Cl)c1	none
O=C(OCc1ccccc1)N1CCOCCN(C(=O)OCc2ccccc2)CCOCC1	none
Cc1ccc(Nc2cc(C)nc3c(C)cccc23)cc1	none
COCCNC(=O)C1CN(Cc2nccs2)Cc2ccnn2C1 (centres undefined)	none
C=CCNc1nc(NCC=C)nc(N2CCN(C(c3ccc(F)cc3)c3ccc(F)cc3)CC2)n1	Tgondii IFNg -71.6
Cc1ccccc1CNC(=O)c1cc2cc(S(=O)(=O)N(C)C)ccc2n1Cc1ccncc1	none
CCN1c2cc(C)ccc2-n2cccc2C12CCN(C(=O)NC1CCCC1)CC2	none
Clc1ccccc1C(c1ccccc1)(c1ccccc1)n1ccnc1	Tgondii IFNg -83!
CC1CC(=O)Nc2ccccc2N1C(=O)c1ccccc1 (centres undefined)	none
CCC(C)n1[nH]c(=O)c2c(C3CCN(C(=O)c4ccco4)CC3)cc(C(F)(F)F)nc21 (centres undefined)	none
COc1ccc(-c2nc3c(s2)CN(S(=O)(=O)c2ccccc2C)CC3)cc1OC	Tgondii IFNg -93.8
Cc1nccc(N2CCC(Cc3n[nH]c(=O)n3-c3ccccc3)CC2)n1	none
CC(C)CNc1nc2c(cc1C(=O)NC(C)C)CCN(c1ccncn1)CC2	none
Cc1ccc2c(c1C)-n1cccc1C1(CCN(S(=O)(=O)c3cc(F)ccc3F)CC1)N2	none
C=CCNC(=O)c1ccc(-c2ccc(F)c(CO)c2)o1	none
Cc1ccc(-c2csc(NC(=O)c3ccccc3)n2)c(C)c1	none
CCc1cc(C(=O)NC(C)c2cc3cc(Cl)ccc3o2)n(C)n1 (centres undefined)	none
CC(C)c1ccc(NC(=O)C2CC(=O)N(CCc3c[nH]c4ccc(F)cc34)C2)cc1 (centres undefined)	Tgondii IFNg -81
Brc1ccc(SCCc2nc3ccccc3o2)cc1	none
Cc1nn(-c2ccccc2)c2c1c(=O)n(C)c1ccccc21	none
CNC(=O)[C@@H]1C[C@@H](N)CN1Cc1cc(-c2ccccc2)no1	none
C[C@@H]1CN([C@@H](C)CO)C(=O)c2cccc(NS(=O)(=O)c3ccc(F)cc3)c2O[C@H]1CN(C)Cc1ccc(Cl)c(Cl)c1	none
Cc1nnc(NC(=O)C2CC(=O)N(CCc3c[nH]c4ccc(Cl)cc34)C2)s1 (centres undefined)	none
CCCCc1ccc2nc(NC(=O)OC)[nH]c2c1	none
NC(N)=NCCNS(=O)(=O)c1cccc2cnccc12	none
O=C(Cn1nc(C(c2ccccc2)c2ccccc2)oc1=O)N1CCCCC1	none
Cc1cnc2c(C(=O)N(C)Cc3nc4ccc(F)cc4[nH]3)cnn2c1	none
COc1ncccc1C(=O)N(Cc1cnn(C)c1)C1CC1	none
CN(C)CCNC(=O)c1cc2cc(S(=O)(=O)N(C)C)ccc2n1Cc1ccncc1	none
Cc1oc2ccccc2c1CNC(=O)Nc1ccc(Br)cc1	none
COC(=O)c1c(NCc2c(C)noc2C)c2ccccc2[nH]c1=O	none
CN(C)S(=O)(=O)c1ccc2c(c1)cc(C(=O)NC1CCCC1)n2Cc1ccncc1	none
CC(C)C(=O)N1CC2CCC1C2Oc1ccccn1 (centres undefined)	none

Compound activity from PubChem BioAssay.
